PubChem BioAssay (NCATS)
Results filed as inconclusive are left out. A call without a number means that no potency is given here. The source made the active and inactive calls. Unless noted, the call rests on the fitted dose curve; in most records, active means well fitted curve in the direction sought with a large enough effect; inconclusive means small, poorly fitted or top-dose-only effect, or another doubt; inactive means no such curve, though single readings can be large; an effect the other way counts as inactive or inconclusive.

Legend:
[1] = qHTS for Inhibitors of Plasmodium falciparum (7G8) proliferation (AID 504316); further: nearly all actives have a fitted effect of over 65% in size; further: potency means the concentration at half of the fitted maximal effect
Summary of the method: (§1)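 Parasite growth measured as SYBR Green DNA fluorescence (ex 485, em 535 nm) after overnight lysis following 72 h culture at 37 °C, 0.3% parasitemia, 2.5% hematocrit. Values normalized against DMSO and 0.29 uM artemisinin controls, with plate-stack correction.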

[2] = molecular target: Atrial natriuretic peptide receptor 1 (Homo sapiens) (UniProt P16066); experiment: Natriuretic polypeptide receptor (hNpr1) antagonism - Pilot CMLD screen (AID 1347052; calls by dose curve;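 further: HEK293 cells with hNpr1 stimulated by hNppA peptide at 0.1 nM; cGMP level read as GloSensor luciferase luminescence after agonist stimulation; series mostly up to about 9.2 µM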)
Atrial natriuretic peptide receptor 1 (Homo sapiens), sequence (P16066 whole entry, looked up): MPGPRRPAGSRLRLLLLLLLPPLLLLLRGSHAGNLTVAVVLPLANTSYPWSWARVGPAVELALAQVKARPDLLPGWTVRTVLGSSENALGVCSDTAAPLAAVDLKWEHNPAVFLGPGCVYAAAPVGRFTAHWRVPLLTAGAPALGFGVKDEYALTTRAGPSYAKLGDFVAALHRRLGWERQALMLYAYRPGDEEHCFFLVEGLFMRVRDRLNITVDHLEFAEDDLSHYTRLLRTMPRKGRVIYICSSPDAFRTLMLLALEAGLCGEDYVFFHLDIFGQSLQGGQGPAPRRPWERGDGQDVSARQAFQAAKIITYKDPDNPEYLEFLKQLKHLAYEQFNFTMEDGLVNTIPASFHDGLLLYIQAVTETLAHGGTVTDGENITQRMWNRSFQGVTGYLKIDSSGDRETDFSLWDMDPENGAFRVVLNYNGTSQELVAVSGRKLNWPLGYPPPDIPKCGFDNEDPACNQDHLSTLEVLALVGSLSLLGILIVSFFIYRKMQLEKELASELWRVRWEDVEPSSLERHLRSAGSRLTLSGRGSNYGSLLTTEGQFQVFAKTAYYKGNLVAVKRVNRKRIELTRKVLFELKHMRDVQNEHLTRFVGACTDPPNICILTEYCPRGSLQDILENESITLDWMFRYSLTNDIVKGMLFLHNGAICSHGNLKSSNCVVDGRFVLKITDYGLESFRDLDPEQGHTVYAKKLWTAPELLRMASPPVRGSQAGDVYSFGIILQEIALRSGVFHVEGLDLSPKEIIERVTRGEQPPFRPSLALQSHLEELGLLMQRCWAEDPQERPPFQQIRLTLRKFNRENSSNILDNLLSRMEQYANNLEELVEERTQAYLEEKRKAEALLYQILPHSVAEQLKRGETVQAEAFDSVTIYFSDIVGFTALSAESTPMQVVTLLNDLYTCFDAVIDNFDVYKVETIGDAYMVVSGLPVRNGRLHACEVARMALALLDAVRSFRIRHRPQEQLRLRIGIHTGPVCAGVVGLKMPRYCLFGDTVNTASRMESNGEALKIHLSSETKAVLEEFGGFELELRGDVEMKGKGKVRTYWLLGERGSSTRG

[3] = qHTS for Inhibitors of Plasmodium falciparum (GB4) proliferation (AID 504315); further: nearly all actives have a fitted effect of over 50% in size
Summary of the method: as §1

[4] = qHTS for Inhibitors of Plasmodium falciparum (CP250) proliferation (AID 504320)
Summary of the method: as §1

Row | SMILES | Potency [1] | Potency [2] | Potency [3] | Potency [4]
1 | CCCCn1c(C)cc2c(c1=O)[C@H]1O[C@](CCCCN3C(=O)c4ccccc4C3=O)(Cc3ccccc31)O2 | 1.69 µM (active) | inactive |  | 
2 | CCOC(=O)CCN1C(=O)[C@@H]2[C@H]3[C@H](O)[C@H](O)CC(=NOCc4ccccc4)[C@@H]3CC[C@H]2C1=O |  | inactive | inactive | inactive
3 | COC(=O)[C@@H]1CC[C@H](C)[C@@H](c2ccc(C)cc2)N1C(=O)c1ccc(C=NOC[C@H]2O[C@H](c3ccccc3)C=C[C@H]2Oc2ccc(OC)cc2)cc1 | inactive | inactive |  | 
4 | COc1ccc([C@]23Cc4cc(OC)c(OC)cc4[C@H](O2)C2=C(CC(C)(C)CC2=O)O3)cc1 |  | inactive | inactive | inactive
5 | CC(C)=CCCC(C)=CCON=C1C[C@@H](O)[C@@H](O)[C@@H]2[C@H]3C(=O)N(Cc4ccccc4)C(=O)[C@@H]3CC[C@@H]12 |  | inactive | inactive | inactive
